Source: PubChem BioAssay (National Center for Advancing Translational Sciences (NCATS))
Many of the other results were omitted from the sample, so hits are more common in it than they were.
KDM5B inhibitor = blocks human KDM5B histone demethylase activity. Potency, µM (top dose mostly 57.7 µM), most hits filed as inhibitors. Q9UGL1. actives 2.6% (n = 220,000). AID 1347165. KDM5B demethylase, FDH-coupled NADH fluorescence (FDH is formaldehyde dehydrogenase); active = well fitted inhibition curve with a large enough effect; also: nearly all actives have a fitted effect of over 70% in size
Target sequence (Q9UGL1 whole entry, looked up): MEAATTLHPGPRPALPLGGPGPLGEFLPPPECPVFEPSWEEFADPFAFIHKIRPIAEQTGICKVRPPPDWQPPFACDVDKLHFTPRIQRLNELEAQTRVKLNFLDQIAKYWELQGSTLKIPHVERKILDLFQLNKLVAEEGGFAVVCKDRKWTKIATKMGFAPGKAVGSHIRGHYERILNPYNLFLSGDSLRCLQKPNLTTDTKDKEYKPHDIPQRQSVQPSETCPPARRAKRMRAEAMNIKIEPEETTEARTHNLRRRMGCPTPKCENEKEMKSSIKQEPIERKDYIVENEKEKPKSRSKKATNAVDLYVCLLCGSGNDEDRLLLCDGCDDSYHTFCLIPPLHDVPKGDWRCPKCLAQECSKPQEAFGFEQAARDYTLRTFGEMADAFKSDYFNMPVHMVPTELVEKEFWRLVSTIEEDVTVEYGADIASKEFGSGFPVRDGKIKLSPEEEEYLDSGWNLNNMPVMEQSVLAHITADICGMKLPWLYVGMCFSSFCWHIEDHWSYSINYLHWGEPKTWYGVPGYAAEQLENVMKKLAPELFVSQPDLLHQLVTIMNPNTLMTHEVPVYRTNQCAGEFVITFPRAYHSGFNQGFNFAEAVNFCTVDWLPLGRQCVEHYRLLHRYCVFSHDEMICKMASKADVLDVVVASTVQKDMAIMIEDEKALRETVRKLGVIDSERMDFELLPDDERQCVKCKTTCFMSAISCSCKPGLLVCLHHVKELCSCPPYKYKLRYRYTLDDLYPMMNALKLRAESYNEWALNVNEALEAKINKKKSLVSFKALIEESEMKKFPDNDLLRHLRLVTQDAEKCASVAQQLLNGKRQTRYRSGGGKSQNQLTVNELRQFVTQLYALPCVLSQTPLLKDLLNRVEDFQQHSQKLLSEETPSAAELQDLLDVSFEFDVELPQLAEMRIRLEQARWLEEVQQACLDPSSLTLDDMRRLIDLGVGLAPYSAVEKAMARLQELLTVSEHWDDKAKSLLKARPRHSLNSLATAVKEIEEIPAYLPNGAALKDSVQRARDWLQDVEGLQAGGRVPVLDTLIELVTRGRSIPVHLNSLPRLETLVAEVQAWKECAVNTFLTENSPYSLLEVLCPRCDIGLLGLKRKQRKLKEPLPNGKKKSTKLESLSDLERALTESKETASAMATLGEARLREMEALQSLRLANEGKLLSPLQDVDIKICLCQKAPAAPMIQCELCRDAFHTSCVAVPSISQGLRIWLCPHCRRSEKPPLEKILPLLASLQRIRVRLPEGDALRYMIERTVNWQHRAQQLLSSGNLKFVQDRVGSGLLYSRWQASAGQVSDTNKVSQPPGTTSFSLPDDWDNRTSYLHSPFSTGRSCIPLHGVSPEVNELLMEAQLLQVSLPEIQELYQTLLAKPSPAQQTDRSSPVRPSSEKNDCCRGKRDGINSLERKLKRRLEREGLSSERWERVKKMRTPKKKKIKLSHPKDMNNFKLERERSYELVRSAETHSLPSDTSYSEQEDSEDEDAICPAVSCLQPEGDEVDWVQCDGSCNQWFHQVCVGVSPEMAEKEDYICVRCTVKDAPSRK
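qHTS format, multiple compound concentrations. Buffer 50 mM HEPES pH 7.5/0.01% Tween-20; 200 nM KDM5BΔAP final; 10 min compound preincubation; substrate-mix levels 12.5 µM peptide, 25 µM α-KG, 0.25 mM NAD⁺; 30 min RT; ΔRFU.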
Each line names hits and unclear results; the compound was inactive in the other large screens.

CCOCC1(C)COc2ccc(C(=O)Nc3cccc(OC)c3)cc2N1 (configuration not stated)	KDM5B inhibitor 31.6µM
COc1ccc(-c2cc(N3CCCC(NC(=O)c4ccc5cc[nH]c5c4)C3)n[nH]2)cc1 (configuration not stated)	none
COc1cccc(-c2nn(-c3ccccc3)c(OC(C)=O)c2-c2ccc(NC(=O)C3CCCC3)cc2)c1	KDM5B inhibitor 13µM
Cc1cc(C)cc(Oc2c(C(F)(F)F)oc3cc(OCc4ccccc4)ccc3c2=O)c1	none
CNC(=O)c1cccc(-c2cnc3[nH]cc(CC(=O)Nc4cccc(F)c4)c3c2)c1	none
CN(c1cc(=O)c2ccnc(-c3ccc([S+](C)(=O)[O-])cc3)c2o1)C1CCOCC1	KDM5B inhibitor 35.5µM
Cc1ccc(C(=O)N2CCCC3(C2)Nc2cccnc2NC3=NC2CCCC2)cc1F (configuration not stated)	KDM5B inhibitor 28µM
Fc1ccccc1-c1noc(-c2nc(-c3ccncc3)no2)n1	none
Cc1ccc(NC(=O)CN(C)C(=O)c2ccc(S(=O)(=O)Nc3ccc(Cl)cc3)cc2)cc1	none
O=C(c1cc(-c2cccs2)on1)N1CCCC1c1cccc(F)c1 (configuration not stated)	none
Cc1nc(CC(=O)NCc2ccc3[nH]c(-c4ccc(F)cc4)c(C)c3c2)cs1	KDM5B inhibitor 32µM
COc1ccc(C(=O)N[C@@H]2CCC[C@@H]2C(=O)NCc2ccc(C)c(C)c2)cc1	none
CNC(=O)c1cc(-c2ccnc(NC(C)=O)c2)cc2c1OCCN2Cc1cccnc1	KDM5B inhibitor 39.8µM
O=C(Oc1ccc(Oc2ccccc2)cc1)C1CCCCC1	none
C=CCO[C@@H]1C[C@H]2C(=O)Nc3ccc(-c4ccccc4)cc3C(=O)N2C1	none
COc1ccc(C2=NOC3(CCN(C(=O)c4ccc(C(F)(F)F)cc4)C3)C2)cc1 (configuration not stated)	none
Cc1c(-c2ccc(F)cc2)[nH]c2ccc(CNCc3cnn(C)c3)cc12	KDM5B inhibitor 32µM
COc1cnc(CSc2nc(C)cs2)cc1OCC(=O)N1CCc2ccccc21	none
O=C(N[C@H](Cc1ccncc1)C1CC(O)C1)c1ccc(CO)o1 (some centres not stated)	none
O=C(NCc1ccc(F)cc1)C1(CCO)CCN(c2ncccn2)C1 (configuration not stated)	KDM5B inhibitor 28.2µM
COCCN(Cc1ccccn1)C(=O)c1ccc2c(c1)ncn2C	none
COc1ccc(Cn2c(=O)c3sccc3n(CC(=O)NCc3ccccc3)c2=O)cc1	none
CCOc1ccc(OCC(O)CN2CCN(c3ccc(C(F)(F)F)cn3)CC2)cc1 (configuration not stated)	none
O=C(Cc1cccs1)N1CCC(Nc2cccnc2)C1 (configuration not stated)	none
CCCNC(=O)NC(=O)CSc1nc2ccccc2c(=O)n1CC1CCCO1 (configuration not stated)	none
COc1ccc(CCC(=O)N[C@@H]2CN(S(C)(=O)=O)C[C@H]2CN(C)C)cc1	none
CN(C)S(=O)(=O)N1CCCC(c2nc(-c3ccccc3)no2)CCNC(=O)CC1 (configuration not stated)	none
O=C(O)CCCC(=O)N1CCN2C(=O)c3cc(-c4ccco4)ccc3NC(=O)[C@@H]2C1	KDM5B inhibitor 39.8µM
COc1ccc(CNC(=O)c2cc(C(C)C)nc3onc(C)c23)cc1OC	none
CCNC(=O)N1C[C@H]2OC(=O)N(Cc3ccc(OC)c(OC)c3)[C@H]2C1	none
CC(C)n1nc(C(=O)NCCCN2CCCC2=O)c2ccccc2c1=O	none
CC(C)=CCn1c(-c2ccc(F)cc2)cn2cc(C(=O)N3CCCCC3)nc2c1=O	none
COc1ccccc1-c1cc(C(=O)N(C)C)c2cnn(C)c2n1	none
O=C(NCC1Cn2cccc2CN1Cc1ccccc1)c1ccsc1 (configuration not stated)	KDM5B inhibitor 25µM
Cc1ccc(NC(=O)CCn2ccn3nc4c(c3c2=O)CCCC4)c(F)c1	none
Cc1ccc(Oc2ccc(NC(=O)Cn3cnnc3C#N)cc2)cc1	none
Cc1cnc(C2CCOCC2)n1CC1CCN(S(=O)(=O)c2cccnc2)CC1	none
COc1ccccc1CCC(=O)N1[C@@H]2CC[C@H]1CC(NC(=O)c1cnc(C)cn1)C2 (some centres not stated)	none
Cc1nccc(-c2ccccc2)c1C(=O)N1CCCC[C@H](N(C)C)C1	none
Cc1cccc(C)c1OCC(=O)Nc1ccccc1C(=O)O	none
COc1ccc(NC(=O)c2ccc(N3CCCN(Cc4ccccc4C)C3=O)cc2)cc1	none
COc1cc(CN(C)C2CCOc3ccccc32)ccc1F (configuration not stated)	none
COCCCNc1cc(-c2cccs2)nc2c(C)noc12	none
CCSc1nc(C(C)(C)C)cc(C(F)(F)F)c1C#N	none
CC(C)CCN1CCN(C(=O)CCCc2ccccc2)CC1	none
Cc1noc(-c2cccn3c(CNC(=O)c4ccccc4C)nnc23)n1	KDM5B inhibitor 28µM
CCCN1C(SCC(=O)Nc2cccc(Cl)c2C)=NS(=O)(=O)c2ccccc21	none
Cn1ncc2c(C(=O)NC3CC3)cc(-c3cc(Cl)cc(Cl)c3)nc21	none
COc1ccc(NC(=O)N2CCCC3(C2)Nc2cccnc2NC3=NC2CCCC2)c(C)c1 (configuration not stated)	KDM5B inhibitor 25µM
Cc1sc(NC(=O)c2cccs2)c(C#N)c1C	none
O=C(N[C@H]1CCN2C(=O)c3cc(-c4cccc(C(F)(F)F)c4)ccc3NC(=O)[C@@H]2C1)c1cnccn1	none
COCCn1cnc2ccc(-c3ccnn3C)nc2c1=O	KDM5B inhibitor 35.5µM
O=C1Nc2ccc(-c3ccccc3)cc2C(=O)N2CCN(C(=O)NC3CCCCC3)C[C@H]12	none
CCOc1ccc(NC(=O)CSCc2cc(=O)n3cccc(C)c3n2)cc1	none
O=C(CCn1ccn2nc3c(c2c1=O)CCCC3)NCc1ccc(F)c(Cl)c1	none
O=C(Nc1ccc2n(c1=O)C[C@H]1C[C@@H]2CN(C(=O)COc2ccccc2)C1)c1ccccc1	none
Cc1[nH]c2ccccc2c1-c1csc(NC(=O)C2CC2)n1	none
CCOC(=O)c1ccc(NC(=O)N2CCc3c(nc4cc[nH]n4c3=O)C2)cc1	KDM5B inhibitor 22µM
COc1ccc(C(C)=O)cc1CSCc1coc(-c2ccc(F)cc2)n1	none
CCN1CCN(C(=O)C2CCCN(Cc3cccnc3)CCC(=O)NCC2)CC1 (configuration not stated)	none
COc1cccc(-c2cccc(CCOc3cnc4c(ccn4CC(=O)O)c3)c2)c1	KDM5B inhibitor 32µM
Cc1[nH]c2ccccc2c1C(=O)C(=O)NCCNC(=O)C1CCCC1	none
O=S(=O)(c1cccnc1)N1CCC(OC2CCN(Cc3cccnc3)CC2)CC1	none
O=C(COc1coc(CN2CCCCC2)cc1=O)NCc1ccccc1	none
CCN(C(=O)C(C)Cl)C1CCCCC1 (configuration not stated)	none
Cc1ccc(C2=NC3(CCN(C(=O)c4n[nH]c5c4CCCC5)CC3)ON2)cc1	none
O=C(Nc1ccccc1)C1=C(c2ccccc2)SCCO1	none
CSc1ncc(C(=O)NCc2cccc(C)c2)c(-c2ccccc2)n1	none
Cc1ccc(C)c(C(O)Cn2ccn3nc(-c4cccs4)cc3c2=O)c1 (configuration not stated)	KDM5B inhibitor 20µM
CN(C(=O)c1ccc2c(c1)NC(C)(CNCc1ccccc1)CO2)c1ccccc1 (configuration not stated)	none
COc1cccc(-c2ccc(NC(=O)C3CCCN3C(=O)C3(C)CC3)cc2)c1 (configuration not stated)	none
Cc1cnn(C(C)c2nc(-c3cccnn3)no2)c1 (configuration not stated)	none
O=C1C=Cc2ccc(Br)c3cccc1c23	none
Cc1cn2nc(C(=O)NCc3ccccc3Cl)cc2c(=O)[nH]1	none
COc1cccc(-c2noc(COc3ccc4ccc(=O)oc4c3)n2)c1	none
